# Reference: PubChem BioAssay (Tox21)
# Results filed as inconclusive are left out. The source made the active and inactive calls. The call rests on the fitted dose curve; in most records, active means well fitted cell-killing curve with a large enough effect in the repeat runs; inconclusive means weak or mixed curves, or effect the other way; inactive means flat fitted curve, though single readings scatter.
# Experiment: cAMP Responsive Elements (CRE) small molecule agonists, cell-based qHTS assay: qHTS cell viability counter screen (AID 2060914); further: nearly all actives have a fitted effect of over 50% in size
# Conditions: CRE-bla HEK293T viability, CellTiter-Glo luminescence, 5 h; series mostly up to 92.4 µM; activity change, negative = cytotoxicity: at the top concentration
# In short: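 CRE-bla HEK293T cells in 10% dialyzed FBS medium were exposed to compounds for 3 h at 37C after 18 h plating. CellTiter-Glo was then added in the same wells, and luminescence was read after 30 min at room temperature.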
# On the % scale 0 is the no-effect control and ±100 the full control effect.
SMILES,"activity change, negative = cytotoxicity",Potency
O=C(NS(=O)(=O)/C=C/c1cccs1)c1ccc(F)cc1Br,14.6% (inactive),–
O=C(NC(Cc1cc(=O)[nH]c2ccccc12)C(=O)O)c1ccc(Cl)cc1 (stereo not given),0.8% [at 42.5 µM] (inactive),–
CC[C@@]1(O)C(=O)OCc2c1cc1n(c2=O)Cc2c-1nc1ccccc1c2/C=N/OC(C)(C)C,-0.349% [at 42.5 µM] (inactive),–
C=Cc1ccccc1,3.3% (inactive),–
NS(=O)(=O)c1ccccc1Cl,-5.02% (inactive),–
C=C[C@@]1(C)CC(=O)[C@]2(O)[C@@]3(C)[C@@H](O)CCC(C)(C)[C@@H]3[C@H](O)[C@H](OC(C)=O)[C@@]2(C)O1,–,inactive
CC(C)C1CCC(C(=O)N[C@H](Cc2ccccc2)C(=O)O)CC1 (stereo not given in full),10.9% [at 42.5 µM] (inactive),–
CCCCCCOc1ccc(N)cc1,-11% (inactive),–
O[C@@H](COc1cccc2ncccc12)CN1CCN(C2c3ccccc3[C@@H]3[C@H](c4ccccc42)C3(F)F)CC1 (stereo not given in full),4.12% [at 42.5 µM] (inactive),–
CC(C)(O)c1ccccc1CC[C@@H](SCC1(CC(=O)O)CC1)c1cccc(/C=C/c2ccc3ccc(Cl)cc3n2)c1,14.2% [at 42.5 µM] (inactive),–
COc1ccnc2c1CCCCC2S(=O)c1nc2ccccc2[nH]1 (stereo not given),6.54% [at 42.5 µM] (inactive),–
CCOC(=O)CC(O)(CC(=O)OCC)C(=O)OCC,-0.0766% (inactive),–
Cc1noc(NS(=O)(=O)c2ccc(N)cc2)c1C,–,inactive
C/C=C/C(=O)C1=C(C)CCCC1(C)C,-2.56% (inactive),–
COc1ccc(CCC(C)=O)cc1,0.259% (inactive),–
COc1ccccc1OCCNCC(O)COc1cccc2[nH]c3ccccc3c12 (stereo not given),-4.08% [at 42.5 µM] (inactive),–
CC(=O)OCc1ccco1,–,inactive
C=Cc1cccc(C)c1,8.45% (inactive),–
C[C@]12C=CC(=O)C=C1[C@@H](F)C[C@@H]1[C@@H]2[C@@H](O)C[C@@]2(C)[C@H]1CC[C@]2(O)C(=O)CO,-12.2% [at 42.5 µM] (inactive),–
COc1ccc2[nH]cc(CCNC(C)=O)c2c1,–,inactive

SMILES,"activity change, negative = cytotoxicity",Potency
CCCCCCCCCCCCSCCOCCO,-0.671% [at 42.5 µM] (inactive),–
CCCCCCCCCC,-11.3% (inactive),–
CCc1cccc(CC)c1,-4.88% (inactive),–
O=CC1CC1,24.6% (inactive),–
C=CC(C)(CCC=C(C)C)OC(=O)CC(C)C (stereo not given),0.34% (inactive),–
O=C(O)C1CCC(C(=O)O)CC1 (stereo not given),2.69% (inactive),–
Nc1ccc(F)cc1,-15.2% (inactive),–
CC(CN=Cc1ccccc1O)N=Cc1ccccc1O (stereo not given),5.48% (inactive),–
CCCCC(CC)CN1CN(CC(CC)CCCC)CC(C)(N)C1 (stereo not given),-0.857% [at 42.5 µM] (inactive),–
CC(C)(c1ccc(Oc2ccc3c(c2)C(=O)OC3=O)cc1)c1ccc(Oc2ccc3c(c2)C(=O)OC3=O)cc1,5.19% (inactive),–
COc1ccc(C)cc1,-3.99% (inactive),–
Cc1nc([N+](=O)[O-])cn1-c1ccc([N+](=O)[O-])cc1,1.67% [at 42.5 µM] (inactive),–
COc1cccc2c1C(=O)c1c(O)c3c(c(O)c1C2=O)C[C@@](O)(C(=O)CO)C[C@@H]3O[C@H]1C[C@H](N)[C@H](O)[C@H](C)O1,–,inactive
CCCCCCCC/C=C\CCCCCCCC(=O)N(C)CC(=O)O,-7.16% (inactive),–
CCCCCC(C)=O,–,inactive
CCCCOC(=O)C(C)O (stereo not given),6.69% (inactive),–
CCOC(=O)C(=O)CCCCCCl,-8.01% [at 42.5 µM] (inactive),–
CNCC[C@@H](Oc1ccccc1C)c1ccccc1,-1.76% [at 42.5 µM] (inactive),–
CCN1CCCC1CNC(=O)c1cc(S(N)(=O)=O)ccc1OC (stereo not given),-13.6% (inactive),–
COc1ccc(C(=O)c2ccccc2)c(O)c1,–,inactive
